Assays:
Test in all cases: log2 ratio of Biotin-Ahx-Ub-VS probe labelling (fragment/DMSO); higher = less target engagement (more negative = stronger competition), active = hit call of the paper (q ≤ 0.05, log2 ratio ≤ -1)
Details in all cases: compound concentration: 200 uM; treatment time: 3 h
USP34 = USP34 (UniProt Q70CQ2)
Summary of the method: (§1)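 Global-median-normalised Spectronaut label-free quantities were compared by unpaired t-test, and values are average log2 ratios of fragment over vehicle. Only proteins with ≥2 unique peptides were used. HEK293T lysate (495 µg per sample) was treated in triplicate with fragment at 200 µM or vehicle for 3 h and then with Biotin-Ahx-Ub-VS at 0.5 µM final for 1 h. Labelled DUBs were then NeutrAvidin-enriched, digested with LysC and trypsin, and run by diaPASEF LC-MS/MS.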

USP36 = target: T1, USP36 (UniProt Q9P275)
T1 sequence (whole entry): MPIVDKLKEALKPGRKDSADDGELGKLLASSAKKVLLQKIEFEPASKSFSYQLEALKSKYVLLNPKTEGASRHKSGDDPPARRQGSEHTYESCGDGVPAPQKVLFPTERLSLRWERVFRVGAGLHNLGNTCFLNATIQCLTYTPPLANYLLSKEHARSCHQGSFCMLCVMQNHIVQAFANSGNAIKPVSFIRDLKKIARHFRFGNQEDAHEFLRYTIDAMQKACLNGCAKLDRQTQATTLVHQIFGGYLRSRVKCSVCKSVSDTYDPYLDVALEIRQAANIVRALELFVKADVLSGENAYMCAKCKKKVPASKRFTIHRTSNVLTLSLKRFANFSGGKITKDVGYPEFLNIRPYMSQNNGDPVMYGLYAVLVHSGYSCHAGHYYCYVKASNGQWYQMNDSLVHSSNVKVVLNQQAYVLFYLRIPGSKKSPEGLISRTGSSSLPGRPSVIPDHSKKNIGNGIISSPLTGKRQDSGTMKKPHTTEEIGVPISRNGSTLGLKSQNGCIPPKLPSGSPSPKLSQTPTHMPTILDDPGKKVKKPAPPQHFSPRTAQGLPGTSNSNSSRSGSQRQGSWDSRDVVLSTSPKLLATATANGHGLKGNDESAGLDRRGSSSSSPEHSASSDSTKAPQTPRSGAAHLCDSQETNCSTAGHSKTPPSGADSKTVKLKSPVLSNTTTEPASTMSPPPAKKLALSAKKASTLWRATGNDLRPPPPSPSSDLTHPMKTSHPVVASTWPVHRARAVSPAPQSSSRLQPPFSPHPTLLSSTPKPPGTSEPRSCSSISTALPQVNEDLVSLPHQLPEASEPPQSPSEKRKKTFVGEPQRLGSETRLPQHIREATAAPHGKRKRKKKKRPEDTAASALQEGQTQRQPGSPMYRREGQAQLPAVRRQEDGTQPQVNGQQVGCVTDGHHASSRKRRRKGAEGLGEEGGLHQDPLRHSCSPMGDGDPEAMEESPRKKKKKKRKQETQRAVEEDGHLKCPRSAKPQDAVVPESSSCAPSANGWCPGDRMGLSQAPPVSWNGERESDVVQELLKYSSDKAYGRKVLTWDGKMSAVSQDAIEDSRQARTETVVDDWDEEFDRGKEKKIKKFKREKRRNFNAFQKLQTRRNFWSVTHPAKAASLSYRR
Summary of the method: as §1

USP38 = target: T2, USP38 (UniProt Q8NB14)
T2 sequence (whole entry): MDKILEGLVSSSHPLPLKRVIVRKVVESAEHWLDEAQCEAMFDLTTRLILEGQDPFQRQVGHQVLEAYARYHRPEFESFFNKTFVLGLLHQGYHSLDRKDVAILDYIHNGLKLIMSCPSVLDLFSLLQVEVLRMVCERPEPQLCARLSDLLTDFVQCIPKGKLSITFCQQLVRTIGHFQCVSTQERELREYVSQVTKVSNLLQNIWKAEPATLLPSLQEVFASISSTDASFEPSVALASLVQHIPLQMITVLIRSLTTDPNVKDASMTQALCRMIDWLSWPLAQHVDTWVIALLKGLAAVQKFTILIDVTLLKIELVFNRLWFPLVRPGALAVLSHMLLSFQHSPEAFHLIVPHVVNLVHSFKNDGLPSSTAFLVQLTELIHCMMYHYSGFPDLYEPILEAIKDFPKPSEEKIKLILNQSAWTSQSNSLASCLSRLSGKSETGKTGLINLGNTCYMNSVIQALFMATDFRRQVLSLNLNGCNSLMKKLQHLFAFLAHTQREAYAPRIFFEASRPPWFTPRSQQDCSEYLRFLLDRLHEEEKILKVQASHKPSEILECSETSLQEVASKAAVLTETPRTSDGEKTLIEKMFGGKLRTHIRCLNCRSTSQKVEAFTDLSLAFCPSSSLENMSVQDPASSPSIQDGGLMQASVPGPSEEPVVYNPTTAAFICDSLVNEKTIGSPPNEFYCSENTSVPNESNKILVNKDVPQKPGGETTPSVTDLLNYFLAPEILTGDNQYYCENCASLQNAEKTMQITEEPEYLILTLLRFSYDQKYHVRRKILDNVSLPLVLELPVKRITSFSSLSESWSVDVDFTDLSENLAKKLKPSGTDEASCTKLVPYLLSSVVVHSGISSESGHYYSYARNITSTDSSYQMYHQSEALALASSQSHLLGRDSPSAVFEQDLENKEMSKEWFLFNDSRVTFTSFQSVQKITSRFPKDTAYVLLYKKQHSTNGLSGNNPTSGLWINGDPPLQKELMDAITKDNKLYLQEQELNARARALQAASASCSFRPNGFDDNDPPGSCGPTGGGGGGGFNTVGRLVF
Summary of the method: as §1

USP39 = target: T3, USP39 (UniProt Q53GS9)
T3 sequence (whole entry): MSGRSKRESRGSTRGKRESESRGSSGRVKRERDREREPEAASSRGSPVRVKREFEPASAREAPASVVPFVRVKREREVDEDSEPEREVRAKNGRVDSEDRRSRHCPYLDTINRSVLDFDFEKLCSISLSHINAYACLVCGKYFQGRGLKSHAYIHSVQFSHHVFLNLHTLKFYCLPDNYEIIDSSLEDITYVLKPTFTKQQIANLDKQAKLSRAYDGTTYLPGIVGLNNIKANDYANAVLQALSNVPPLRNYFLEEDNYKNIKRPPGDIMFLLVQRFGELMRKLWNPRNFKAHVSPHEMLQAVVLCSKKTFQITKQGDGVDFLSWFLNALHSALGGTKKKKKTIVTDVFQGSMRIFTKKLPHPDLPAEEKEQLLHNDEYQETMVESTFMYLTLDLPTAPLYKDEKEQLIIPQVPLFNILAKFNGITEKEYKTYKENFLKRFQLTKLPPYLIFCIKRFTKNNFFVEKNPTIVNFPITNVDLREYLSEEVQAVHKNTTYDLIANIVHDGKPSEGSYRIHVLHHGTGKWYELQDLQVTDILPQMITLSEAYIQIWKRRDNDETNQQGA
Summary of the method: as §1

USP4 = target: T4, USP4 (UniProt Q13107)
T4 sequence (whole entry): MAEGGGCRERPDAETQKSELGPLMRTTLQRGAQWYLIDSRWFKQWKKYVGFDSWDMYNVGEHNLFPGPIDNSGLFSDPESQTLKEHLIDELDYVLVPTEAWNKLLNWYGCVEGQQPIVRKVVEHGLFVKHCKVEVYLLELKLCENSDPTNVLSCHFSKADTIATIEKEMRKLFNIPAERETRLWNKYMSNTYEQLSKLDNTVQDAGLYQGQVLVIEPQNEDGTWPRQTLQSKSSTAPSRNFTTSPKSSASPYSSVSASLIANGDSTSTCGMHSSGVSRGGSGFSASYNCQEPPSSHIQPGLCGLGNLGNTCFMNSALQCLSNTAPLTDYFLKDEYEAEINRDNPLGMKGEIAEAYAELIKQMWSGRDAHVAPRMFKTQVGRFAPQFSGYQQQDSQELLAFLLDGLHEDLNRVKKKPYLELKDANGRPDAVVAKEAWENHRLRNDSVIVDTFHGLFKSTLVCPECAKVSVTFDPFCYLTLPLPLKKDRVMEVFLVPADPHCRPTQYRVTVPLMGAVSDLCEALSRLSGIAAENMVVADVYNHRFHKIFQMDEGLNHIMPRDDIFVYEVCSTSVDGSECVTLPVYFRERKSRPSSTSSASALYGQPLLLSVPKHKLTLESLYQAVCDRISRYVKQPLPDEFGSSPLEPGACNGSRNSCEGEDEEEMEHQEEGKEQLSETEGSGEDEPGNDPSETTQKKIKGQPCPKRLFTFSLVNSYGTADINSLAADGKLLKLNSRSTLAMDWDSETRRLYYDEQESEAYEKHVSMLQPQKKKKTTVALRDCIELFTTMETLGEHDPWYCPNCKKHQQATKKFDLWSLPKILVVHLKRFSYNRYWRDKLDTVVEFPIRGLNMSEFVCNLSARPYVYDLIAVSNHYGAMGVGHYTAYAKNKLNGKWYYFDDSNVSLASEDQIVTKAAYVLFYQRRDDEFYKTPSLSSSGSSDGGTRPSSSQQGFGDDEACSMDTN
Summary of the method: as §1

Measured: log2 ratio of Biotin-Ahx-Ub-VS probe labelling

Sequence of USP34 (Q70CQ2 whole entry, the tested form may be a part): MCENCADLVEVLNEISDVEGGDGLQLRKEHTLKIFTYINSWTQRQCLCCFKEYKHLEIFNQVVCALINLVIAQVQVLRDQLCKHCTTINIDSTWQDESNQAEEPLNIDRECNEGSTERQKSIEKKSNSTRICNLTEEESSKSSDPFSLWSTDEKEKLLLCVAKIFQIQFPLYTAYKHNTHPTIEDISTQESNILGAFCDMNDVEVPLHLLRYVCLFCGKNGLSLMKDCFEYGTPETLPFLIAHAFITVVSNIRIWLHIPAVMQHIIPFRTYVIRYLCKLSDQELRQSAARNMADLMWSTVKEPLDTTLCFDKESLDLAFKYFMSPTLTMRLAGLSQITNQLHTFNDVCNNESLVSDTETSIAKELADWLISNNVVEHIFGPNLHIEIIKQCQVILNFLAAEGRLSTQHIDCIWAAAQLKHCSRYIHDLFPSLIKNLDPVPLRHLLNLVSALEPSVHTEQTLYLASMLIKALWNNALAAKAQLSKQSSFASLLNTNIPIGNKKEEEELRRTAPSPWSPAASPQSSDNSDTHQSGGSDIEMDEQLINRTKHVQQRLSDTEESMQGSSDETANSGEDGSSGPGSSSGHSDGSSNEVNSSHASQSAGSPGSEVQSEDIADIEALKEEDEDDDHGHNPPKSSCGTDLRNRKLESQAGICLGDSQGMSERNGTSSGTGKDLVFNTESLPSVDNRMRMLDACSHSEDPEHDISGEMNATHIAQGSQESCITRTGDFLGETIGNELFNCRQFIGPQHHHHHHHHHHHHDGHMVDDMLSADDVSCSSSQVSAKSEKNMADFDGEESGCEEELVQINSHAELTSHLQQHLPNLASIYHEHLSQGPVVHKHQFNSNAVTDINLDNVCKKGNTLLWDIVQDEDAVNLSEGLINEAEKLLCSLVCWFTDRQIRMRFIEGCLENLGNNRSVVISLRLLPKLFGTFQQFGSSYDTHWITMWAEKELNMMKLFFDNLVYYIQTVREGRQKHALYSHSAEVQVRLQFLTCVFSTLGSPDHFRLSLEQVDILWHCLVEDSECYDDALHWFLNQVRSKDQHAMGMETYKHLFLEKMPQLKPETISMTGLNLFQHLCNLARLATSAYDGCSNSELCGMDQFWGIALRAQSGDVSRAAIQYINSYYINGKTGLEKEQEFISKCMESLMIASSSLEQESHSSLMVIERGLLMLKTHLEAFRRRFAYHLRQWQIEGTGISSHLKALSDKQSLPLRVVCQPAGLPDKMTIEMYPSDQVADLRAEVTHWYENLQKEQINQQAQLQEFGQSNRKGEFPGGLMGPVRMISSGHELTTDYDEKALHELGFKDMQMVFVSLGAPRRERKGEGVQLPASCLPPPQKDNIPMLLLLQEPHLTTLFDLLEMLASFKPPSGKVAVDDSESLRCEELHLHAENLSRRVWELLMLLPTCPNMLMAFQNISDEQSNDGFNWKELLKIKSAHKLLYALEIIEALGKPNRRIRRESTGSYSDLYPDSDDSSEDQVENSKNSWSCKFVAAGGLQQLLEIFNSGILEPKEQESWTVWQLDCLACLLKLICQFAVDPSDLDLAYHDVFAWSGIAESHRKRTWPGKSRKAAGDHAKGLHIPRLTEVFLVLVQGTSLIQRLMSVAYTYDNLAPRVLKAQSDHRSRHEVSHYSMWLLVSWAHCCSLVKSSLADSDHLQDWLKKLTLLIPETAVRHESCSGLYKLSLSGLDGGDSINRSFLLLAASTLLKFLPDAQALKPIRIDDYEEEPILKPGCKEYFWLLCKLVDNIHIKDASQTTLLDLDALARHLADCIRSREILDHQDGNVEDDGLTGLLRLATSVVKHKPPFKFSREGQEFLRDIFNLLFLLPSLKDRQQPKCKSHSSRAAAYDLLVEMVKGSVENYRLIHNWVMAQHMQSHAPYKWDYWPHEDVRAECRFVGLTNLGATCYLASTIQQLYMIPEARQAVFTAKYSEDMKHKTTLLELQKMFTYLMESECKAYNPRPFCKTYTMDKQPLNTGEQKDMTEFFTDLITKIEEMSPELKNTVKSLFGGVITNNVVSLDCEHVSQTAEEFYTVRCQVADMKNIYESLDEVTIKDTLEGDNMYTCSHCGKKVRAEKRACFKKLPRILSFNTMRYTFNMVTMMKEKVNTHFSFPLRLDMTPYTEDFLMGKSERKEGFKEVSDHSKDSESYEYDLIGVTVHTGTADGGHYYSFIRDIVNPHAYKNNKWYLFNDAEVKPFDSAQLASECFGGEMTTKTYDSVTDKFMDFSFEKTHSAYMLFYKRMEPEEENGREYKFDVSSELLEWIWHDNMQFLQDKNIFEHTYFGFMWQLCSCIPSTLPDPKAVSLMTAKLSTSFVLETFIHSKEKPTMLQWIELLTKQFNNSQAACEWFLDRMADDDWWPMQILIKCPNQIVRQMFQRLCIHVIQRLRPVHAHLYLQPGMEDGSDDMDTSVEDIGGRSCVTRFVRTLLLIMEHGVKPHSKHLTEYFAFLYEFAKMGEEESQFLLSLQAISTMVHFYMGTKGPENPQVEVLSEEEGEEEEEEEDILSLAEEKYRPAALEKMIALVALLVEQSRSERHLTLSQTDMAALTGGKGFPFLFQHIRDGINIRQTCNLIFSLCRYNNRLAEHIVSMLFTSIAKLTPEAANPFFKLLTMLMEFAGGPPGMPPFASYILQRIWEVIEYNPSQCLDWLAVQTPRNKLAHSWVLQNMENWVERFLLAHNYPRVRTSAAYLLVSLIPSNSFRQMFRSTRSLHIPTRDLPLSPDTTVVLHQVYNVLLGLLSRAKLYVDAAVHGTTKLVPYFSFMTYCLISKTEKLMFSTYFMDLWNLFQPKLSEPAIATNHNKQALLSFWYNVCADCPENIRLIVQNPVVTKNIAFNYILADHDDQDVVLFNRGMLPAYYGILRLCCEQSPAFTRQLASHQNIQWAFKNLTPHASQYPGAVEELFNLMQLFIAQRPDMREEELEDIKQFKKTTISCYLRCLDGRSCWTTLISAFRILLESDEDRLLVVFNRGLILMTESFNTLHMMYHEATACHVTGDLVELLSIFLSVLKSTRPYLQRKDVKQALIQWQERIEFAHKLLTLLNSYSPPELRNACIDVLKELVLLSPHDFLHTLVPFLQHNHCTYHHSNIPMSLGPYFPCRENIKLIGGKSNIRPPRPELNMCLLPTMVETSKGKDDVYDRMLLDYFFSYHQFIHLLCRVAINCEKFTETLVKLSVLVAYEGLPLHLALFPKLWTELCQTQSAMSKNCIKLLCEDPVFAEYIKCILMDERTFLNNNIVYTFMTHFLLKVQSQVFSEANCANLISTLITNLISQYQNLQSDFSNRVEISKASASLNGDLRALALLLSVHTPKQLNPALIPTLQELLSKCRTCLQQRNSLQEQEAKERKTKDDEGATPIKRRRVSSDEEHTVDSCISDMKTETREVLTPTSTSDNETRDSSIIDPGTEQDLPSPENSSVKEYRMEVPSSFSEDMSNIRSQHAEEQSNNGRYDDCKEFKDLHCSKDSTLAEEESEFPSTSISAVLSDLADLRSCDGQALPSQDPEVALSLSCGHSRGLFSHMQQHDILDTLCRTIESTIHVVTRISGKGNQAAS

COc1cc(Cl)c(C)cc1NC(=O)CCl
inactive: USP34 -0.327 | USP36 -0.122 | USP38 -0.241 | USP39 -0.366 | USP4 -0.423

From the supplement of paper PMC11732987, “Enantioselective OTUD7B fragment discovery through chemoproteomics screening and high-throughput optimisation” (Communications Chemistry, 2025)
